The supplement of paper PMC11732987, “Enantioselective OTUD7B fragment discovery through chemoproteomics screening and high-throughput optimisation” (Communications Chemistry, 2025)

What was measured:
Experiment in all cases: log2 ratio of Biotin-Ahx-Ub-VS probe labelling (fragment/DMSO); higher = less target engagement (more negative = stronger competition), active = hit call of the paper (q ≤ 0.05, log2 ratio ≤ -1)
Settings in all cases: compound concentration: 200 uM; treatment time: 3 h
[1] = target: USP34 (UniProt Q70CQ2)
How it was run: (§1)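 HEK293T lysate in Tris/CHAPS/IGEPAL buffer with protease inhibitors (495 µg per sample) was given fragment at 200 µM or vehicle for 3 h, in triplicate. It then received Biotin-Ahx-Ub-VS at 0.5 µM final for 1 h. Labelled DUBs were NeutrAvidin-enriched, digested with LysC and trypsin, and run by diaPASEF LC-MS/MS. Values are average log2 fragment/vehicle ratios by unpaired t-test on global-median-normalised Spectronaut quantities of proteins with ≥2 unique peptides.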

[2] = target: T1, USP36 (UniProt Q9P275)
T1 sequence (whole entry): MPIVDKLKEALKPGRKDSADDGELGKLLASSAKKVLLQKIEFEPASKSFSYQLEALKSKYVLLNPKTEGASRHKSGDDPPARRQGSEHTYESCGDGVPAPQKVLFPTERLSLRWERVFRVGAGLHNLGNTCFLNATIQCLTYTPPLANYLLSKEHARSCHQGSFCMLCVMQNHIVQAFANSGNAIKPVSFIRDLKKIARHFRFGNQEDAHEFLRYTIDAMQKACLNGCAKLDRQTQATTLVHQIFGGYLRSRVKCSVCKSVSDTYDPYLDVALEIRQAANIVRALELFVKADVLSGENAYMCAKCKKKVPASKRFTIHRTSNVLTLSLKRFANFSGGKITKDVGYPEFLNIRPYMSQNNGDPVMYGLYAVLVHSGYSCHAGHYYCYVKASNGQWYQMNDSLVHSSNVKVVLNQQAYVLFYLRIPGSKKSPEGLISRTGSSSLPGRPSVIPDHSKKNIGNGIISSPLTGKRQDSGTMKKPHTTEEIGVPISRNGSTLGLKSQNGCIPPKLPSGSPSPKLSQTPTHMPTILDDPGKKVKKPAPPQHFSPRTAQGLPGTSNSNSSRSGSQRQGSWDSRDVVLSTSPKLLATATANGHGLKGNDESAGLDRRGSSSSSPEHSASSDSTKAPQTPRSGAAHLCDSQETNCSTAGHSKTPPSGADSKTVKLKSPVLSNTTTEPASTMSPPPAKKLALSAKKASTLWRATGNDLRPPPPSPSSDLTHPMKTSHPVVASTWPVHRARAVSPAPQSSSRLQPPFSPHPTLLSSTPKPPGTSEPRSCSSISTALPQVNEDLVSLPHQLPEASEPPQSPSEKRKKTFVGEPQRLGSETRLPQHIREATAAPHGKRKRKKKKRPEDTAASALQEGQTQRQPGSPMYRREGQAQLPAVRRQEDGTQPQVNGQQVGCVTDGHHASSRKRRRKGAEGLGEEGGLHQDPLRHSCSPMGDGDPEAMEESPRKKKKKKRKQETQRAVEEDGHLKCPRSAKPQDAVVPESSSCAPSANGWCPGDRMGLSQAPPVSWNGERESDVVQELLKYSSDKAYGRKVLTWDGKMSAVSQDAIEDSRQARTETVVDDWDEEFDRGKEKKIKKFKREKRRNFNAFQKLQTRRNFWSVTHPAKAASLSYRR
How it was run: as §1

[3] = target: T2, USP38 (UniProt Q8NB14)
T2 sequence (whole entry): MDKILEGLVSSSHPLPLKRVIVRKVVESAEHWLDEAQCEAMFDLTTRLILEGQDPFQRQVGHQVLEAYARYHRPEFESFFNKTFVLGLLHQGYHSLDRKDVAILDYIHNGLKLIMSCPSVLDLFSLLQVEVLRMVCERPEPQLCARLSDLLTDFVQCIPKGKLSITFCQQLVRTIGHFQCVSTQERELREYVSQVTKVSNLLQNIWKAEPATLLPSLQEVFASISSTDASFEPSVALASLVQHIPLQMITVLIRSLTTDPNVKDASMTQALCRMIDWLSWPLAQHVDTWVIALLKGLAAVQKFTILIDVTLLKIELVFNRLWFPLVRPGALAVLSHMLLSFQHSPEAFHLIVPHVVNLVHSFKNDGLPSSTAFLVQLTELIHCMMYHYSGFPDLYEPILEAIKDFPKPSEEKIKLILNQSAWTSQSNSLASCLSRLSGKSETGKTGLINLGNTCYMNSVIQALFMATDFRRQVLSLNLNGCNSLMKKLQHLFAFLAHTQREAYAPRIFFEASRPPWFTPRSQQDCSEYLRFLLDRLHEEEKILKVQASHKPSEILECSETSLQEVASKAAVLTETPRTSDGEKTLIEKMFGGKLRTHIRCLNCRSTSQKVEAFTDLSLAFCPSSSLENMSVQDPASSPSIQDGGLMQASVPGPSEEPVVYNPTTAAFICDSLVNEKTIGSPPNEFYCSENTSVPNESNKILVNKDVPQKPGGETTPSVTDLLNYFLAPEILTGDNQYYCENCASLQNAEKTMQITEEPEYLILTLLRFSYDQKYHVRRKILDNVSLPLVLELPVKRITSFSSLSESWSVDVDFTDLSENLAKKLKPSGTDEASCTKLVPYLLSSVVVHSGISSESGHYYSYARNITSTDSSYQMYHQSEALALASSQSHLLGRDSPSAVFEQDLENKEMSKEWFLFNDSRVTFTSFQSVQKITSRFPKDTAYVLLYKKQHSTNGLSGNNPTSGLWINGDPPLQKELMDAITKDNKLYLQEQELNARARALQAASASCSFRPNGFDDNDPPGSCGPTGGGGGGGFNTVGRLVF
How it was run: as §1

[4] = target: T3, USP39 (UniProt Q53GS9)
T3 sequence (whole entry): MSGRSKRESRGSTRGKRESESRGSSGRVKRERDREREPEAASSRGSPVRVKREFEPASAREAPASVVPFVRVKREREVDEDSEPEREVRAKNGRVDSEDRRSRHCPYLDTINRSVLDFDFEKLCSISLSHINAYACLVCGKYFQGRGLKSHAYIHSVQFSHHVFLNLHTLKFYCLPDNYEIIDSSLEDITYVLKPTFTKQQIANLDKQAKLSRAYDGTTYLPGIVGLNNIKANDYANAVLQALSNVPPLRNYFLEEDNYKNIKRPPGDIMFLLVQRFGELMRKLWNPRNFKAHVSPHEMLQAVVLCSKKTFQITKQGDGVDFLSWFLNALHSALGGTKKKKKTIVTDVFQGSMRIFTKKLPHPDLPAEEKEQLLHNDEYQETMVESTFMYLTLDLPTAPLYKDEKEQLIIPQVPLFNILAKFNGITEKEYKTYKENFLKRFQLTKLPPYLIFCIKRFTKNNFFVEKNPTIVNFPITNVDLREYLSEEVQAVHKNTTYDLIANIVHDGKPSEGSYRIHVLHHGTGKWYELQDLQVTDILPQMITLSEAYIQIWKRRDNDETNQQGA
How it was run: as §1

[5] = target: T4, USP4 (UniProt Q13107)
T4 sequence (whole entry): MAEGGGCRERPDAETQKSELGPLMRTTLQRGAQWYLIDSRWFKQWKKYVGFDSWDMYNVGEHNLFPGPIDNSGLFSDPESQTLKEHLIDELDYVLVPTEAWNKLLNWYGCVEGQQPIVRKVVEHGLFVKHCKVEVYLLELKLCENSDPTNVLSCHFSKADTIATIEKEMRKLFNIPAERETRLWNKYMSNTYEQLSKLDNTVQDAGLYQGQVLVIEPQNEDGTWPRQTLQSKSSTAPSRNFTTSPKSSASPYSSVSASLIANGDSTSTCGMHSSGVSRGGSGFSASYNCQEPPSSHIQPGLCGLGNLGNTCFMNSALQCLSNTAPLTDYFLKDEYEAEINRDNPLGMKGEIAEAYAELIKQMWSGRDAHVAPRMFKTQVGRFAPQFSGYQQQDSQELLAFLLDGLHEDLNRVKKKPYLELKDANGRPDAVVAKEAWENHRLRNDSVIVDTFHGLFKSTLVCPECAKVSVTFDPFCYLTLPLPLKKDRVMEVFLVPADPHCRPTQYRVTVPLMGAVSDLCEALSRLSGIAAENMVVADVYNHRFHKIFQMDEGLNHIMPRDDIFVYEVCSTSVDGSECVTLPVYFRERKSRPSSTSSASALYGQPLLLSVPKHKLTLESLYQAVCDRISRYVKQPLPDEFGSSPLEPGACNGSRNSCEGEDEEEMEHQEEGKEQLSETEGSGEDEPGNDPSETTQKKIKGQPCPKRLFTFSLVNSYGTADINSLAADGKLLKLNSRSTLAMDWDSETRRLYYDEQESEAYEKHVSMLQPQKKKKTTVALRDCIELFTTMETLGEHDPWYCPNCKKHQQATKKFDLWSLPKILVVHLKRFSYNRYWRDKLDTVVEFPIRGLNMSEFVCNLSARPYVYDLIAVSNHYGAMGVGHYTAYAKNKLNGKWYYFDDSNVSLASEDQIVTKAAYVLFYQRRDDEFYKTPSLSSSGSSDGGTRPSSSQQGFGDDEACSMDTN
How it was run: as §1

Measured: log2 ratio of Biotin-Ahx-Ub-VS probe labelling

USP34, sequence (Q70CQ2 whole entry, the tested form may be a part): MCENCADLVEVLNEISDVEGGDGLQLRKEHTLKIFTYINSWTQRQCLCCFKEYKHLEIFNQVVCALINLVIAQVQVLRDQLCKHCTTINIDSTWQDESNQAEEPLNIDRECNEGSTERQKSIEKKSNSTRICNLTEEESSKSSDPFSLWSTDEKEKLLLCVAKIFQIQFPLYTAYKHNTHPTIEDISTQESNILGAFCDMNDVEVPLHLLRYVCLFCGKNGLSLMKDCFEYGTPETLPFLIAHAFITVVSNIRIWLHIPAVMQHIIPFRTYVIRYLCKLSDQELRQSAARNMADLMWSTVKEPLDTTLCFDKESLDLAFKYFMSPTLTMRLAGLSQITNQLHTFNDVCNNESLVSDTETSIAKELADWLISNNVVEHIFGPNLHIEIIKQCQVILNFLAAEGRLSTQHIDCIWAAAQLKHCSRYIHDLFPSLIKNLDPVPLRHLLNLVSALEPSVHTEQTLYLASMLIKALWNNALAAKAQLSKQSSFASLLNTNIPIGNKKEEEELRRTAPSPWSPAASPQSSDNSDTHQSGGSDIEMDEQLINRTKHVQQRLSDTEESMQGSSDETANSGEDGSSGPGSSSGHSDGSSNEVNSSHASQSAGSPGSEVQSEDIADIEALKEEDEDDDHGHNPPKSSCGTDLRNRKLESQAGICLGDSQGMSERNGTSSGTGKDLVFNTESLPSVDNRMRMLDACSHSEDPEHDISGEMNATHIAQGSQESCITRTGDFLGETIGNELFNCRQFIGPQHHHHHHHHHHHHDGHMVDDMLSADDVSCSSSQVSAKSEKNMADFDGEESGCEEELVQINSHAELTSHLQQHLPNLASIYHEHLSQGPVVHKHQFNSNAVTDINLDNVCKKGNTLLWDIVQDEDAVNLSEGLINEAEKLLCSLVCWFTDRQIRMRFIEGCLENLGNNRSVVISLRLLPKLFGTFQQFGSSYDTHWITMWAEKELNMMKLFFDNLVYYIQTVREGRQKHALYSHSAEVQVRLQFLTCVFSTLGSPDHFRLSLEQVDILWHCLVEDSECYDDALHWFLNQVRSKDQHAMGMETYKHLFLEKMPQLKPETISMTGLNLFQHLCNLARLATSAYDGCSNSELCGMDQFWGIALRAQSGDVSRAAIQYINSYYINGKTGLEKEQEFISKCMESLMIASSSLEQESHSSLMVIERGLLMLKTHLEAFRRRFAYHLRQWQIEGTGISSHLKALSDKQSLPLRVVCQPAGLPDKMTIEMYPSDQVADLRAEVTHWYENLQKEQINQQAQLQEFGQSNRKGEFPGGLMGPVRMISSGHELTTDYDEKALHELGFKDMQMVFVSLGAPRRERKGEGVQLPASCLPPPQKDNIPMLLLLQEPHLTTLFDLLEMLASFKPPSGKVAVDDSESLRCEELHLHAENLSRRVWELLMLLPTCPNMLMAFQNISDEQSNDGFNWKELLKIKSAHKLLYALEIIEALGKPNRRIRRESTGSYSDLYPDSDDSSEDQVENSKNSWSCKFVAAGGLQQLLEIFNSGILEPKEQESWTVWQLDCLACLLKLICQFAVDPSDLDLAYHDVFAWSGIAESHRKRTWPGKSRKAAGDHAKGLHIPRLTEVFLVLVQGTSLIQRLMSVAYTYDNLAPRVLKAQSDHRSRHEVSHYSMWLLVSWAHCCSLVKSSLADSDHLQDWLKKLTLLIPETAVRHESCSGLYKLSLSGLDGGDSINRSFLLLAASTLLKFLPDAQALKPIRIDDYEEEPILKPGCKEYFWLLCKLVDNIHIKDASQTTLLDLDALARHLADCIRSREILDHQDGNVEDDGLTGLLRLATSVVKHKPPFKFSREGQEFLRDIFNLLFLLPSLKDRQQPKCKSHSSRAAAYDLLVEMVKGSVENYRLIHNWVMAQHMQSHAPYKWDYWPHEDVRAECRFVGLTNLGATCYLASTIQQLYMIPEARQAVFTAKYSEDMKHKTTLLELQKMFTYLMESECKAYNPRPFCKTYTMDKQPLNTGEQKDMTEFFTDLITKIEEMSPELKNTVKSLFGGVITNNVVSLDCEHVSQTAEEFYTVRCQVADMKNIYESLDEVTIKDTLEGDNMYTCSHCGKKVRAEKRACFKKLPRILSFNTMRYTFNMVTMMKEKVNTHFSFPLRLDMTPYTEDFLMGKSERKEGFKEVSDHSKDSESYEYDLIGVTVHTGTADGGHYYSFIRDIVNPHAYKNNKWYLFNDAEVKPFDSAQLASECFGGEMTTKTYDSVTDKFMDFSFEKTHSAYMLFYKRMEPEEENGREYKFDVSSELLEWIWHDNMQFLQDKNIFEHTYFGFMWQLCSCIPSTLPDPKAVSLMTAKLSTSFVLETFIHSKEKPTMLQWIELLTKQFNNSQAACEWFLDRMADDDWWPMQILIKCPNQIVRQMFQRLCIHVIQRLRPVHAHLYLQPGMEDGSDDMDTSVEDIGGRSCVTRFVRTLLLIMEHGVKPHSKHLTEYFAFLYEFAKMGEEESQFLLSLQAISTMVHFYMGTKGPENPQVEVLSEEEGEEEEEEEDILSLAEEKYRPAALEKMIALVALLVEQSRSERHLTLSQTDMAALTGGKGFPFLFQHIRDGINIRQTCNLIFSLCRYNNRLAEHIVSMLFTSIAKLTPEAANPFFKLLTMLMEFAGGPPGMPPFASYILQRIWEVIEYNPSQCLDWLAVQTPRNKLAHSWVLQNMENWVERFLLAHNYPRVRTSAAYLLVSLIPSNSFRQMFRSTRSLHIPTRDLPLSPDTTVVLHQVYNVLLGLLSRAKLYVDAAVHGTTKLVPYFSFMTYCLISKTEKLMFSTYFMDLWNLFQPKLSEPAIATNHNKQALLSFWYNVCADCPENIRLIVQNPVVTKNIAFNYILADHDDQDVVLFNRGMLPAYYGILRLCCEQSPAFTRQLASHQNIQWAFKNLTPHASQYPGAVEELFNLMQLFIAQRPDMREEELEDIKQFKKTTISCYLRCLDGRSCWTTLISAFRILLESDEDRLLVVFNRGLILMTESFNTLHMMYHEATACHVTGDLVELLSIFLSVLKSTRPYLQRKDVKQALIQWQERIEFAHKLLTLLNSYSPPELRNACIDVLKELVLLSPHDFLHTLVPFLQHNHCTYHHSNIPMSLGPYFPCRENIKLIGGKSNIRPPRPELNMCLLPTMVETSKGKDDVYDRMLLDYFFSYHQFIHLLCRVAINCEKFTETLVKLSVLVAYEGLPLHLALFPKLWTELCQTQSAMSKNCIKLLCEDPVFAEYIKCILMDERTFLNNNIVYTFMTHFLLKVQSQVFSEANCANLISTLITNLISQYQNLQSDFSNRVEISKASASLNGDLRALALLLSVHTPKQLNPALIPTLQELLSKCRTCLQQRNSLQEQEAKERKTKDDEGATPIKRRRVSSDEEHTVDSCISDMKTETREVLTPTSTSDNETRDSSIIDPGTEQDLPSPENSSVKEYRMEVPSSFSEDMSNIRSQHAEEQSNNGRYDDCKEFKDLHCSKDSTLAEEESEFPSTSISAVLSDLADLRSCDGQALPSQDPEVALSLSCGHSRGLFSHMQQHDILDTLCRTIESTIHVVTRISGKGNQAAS

O=C(CCl)N1c2ccccc2NC(=O)C12CCCC2
inactive: [1] -0.193 | [2] 0.111 | [3] 0.18 | [4] 0.678 | [5] -0.0657
